Rows were chosen to be rich in hits. Some 1.6% of all compounds tested hit in one or more screens of this group.
PERK inh = inhibitors of human PERK kinase; Q9NZJ5; CHO PERK-DD fusion, SEAP luminescence translation reporter; inhibition, % at 5.6 µM; actives 0.17% (n = 220,000); AID 1416;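 active = inhibition above the mean inhibition of all tested compounds plus 3 SD, set separately per screening campaign, cut at about 2.9% in these data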;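 note: PERK kinase domain activated by AP20187 dimerizer at 100 nM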
Rce1 inhib = blocks yeast Ras-converting enzyme; calls only; yeast membranes, quenched prenylated peptide cleavage fluorescence; actives 0.27% (n = 290,000); AID 2563;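 active = fall in fluorescence gain of 50% or more versus controls, with final raw signal at or below 3038400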
NALP1 inh = NALP1 inhibition; S. cerevisiae NALP1/ASC/caspase-1 growth, X-gal OD620, 72 h; inhibition, % at 10 µM; actives 0.61% (n = 280,000); AID 2071; in the data active = inhibition mostly above about 24%, no sharp cut-off; inactive = mostly below about 32%
Yeast superoxide = lowers age-related superoxide in aged yeast cells. S. cerevisiae aged cells, superoxide DHE fluorescence; active compounds read low. superoxide response (% of plate mean), % at 10 µM. actives 0.18% (n = 330,000);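 active = superoxide response under a set limit, about three screen SD below normal, cut at about 65% in these data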;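 note: yeast aged for seven days with compound at 30 °C before DHE staining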
V-ATPase pH = yeast V-ATPase proton transport regulation by pHLuorin | S. cerevisiae, pHLuorin cytosolic pH fluorescence | response, % at 10 µM | actives 0.37% (n = 350,000) | AID 504577; in the data active = response mostly above about 7.3%, no sharp cut-off; inactive = mostly below about 5.4%; note: actives read high
NALP3 yeast inh = blocks the NALP3 inflammasome reconstituted in yeast | Yeast reconstituted NLRP3/ASC/caspase-1, beta-gal luminescence, 24 h | inhibition, % at 10 µM | actives 0.39% (n = 330,000) | AID 2825;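 active = inhibition of 50% or more; inactive = inhibition below 50%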
NALP3 confirm = confirmation of NALP3 inhibitors in yeast; inhibition, % at 10 µM; yeast expressing human NALP3, luminescence; AID 435006; actives 81% (n = 1,300); shares compounds with NALP3 yeast inh; in the data active = inhibition above about 48%
Casp1 ASC ctr = caspase-1-ASC yeast counter-screen hit; shares compounds with NALP3 yeast inh; yeast expressing Caspase-1-ASC, luminescence counter screen; inhibition, % at 10 µM; actives 66% (n = 1,000)
NALP3 retest = confirmation retest of NALP3 inhibitors in yeast. shares compounds with NALP3 yeast inh. yeast expressing human NALP3, luminescence read-out. inhibition, % at 10 µM. actives 53% (n = 1,000)
Numbers stand for hits; n = inactive; x = not tested or not shown. Cut-off read from the data, not from the text of the source, unless noted: active = inhibition above about 50%; inactive = the rest.

SMILES	PERK inh	Rce1 inhib	NALP1 inh	Yeast superoxide	V-ATPase pH	NALP3 yeast inh	NALP3 confirm	Casp1 ASC ctr	NALP3 retest
CCO[C@@H]1OC(C(=O)NCc2ccccc2)=C[C@H](C2CC2)[C@H]1CCCO	n	n	n	x	n	n	x	x	x
Nc1ccccc1SC/C=C/CSc1ccccc1N	x	n	n	n	n	52	57	n	n
NCCOc1ccccc1-c1ccccc1	n	n	n	n	n	54	66	56	50
COc1ccccc1-c1coc2c(CN3CCN(CCO)CC3)c(O)ccc2c1=O	n	n	x	n	n	n	x	x	x
Cc1cccc(OCc2nc3ccccc3n2C)c1	x	n	n	n	n	54	72	55	n
c1nc(C2CCCCC2)cc2cc3c(cc12)OCO3	x	x	x	n	n	51	54	x	x
CC(C)CC1C(=O)N(Cc2cn(Cc3ccco3)nn2)CCS(=O)(=O)N1Cc1ccc(-c2ccc(F)cc2)cc1 (stereo unspecified)	x	x	x	x	n	x	x	x	x
CCOC(=O)C1=C(C(=O)OCC)c2ccc(OC)c(OC)c2C1	x	x	x	x	n	x	x	x	x
N#C/C(=C\c1cccc(O)c1)C(=O)N1CCCCC1	x	n	n	n	n	n	x	x	x
CCc1cccc(NC(=O)COC(=O)CSc2ccc(C)cc2)c1	x	x	x	x	n	x	x	x	x
CCCCOC(=O)Nc1nnc(CCc2ccccc2)s1	n	n	n	n	n	52.5	n	x	x
Cc1cc(Cl)c(S(=O)(=O)Nc2ccon2)cc1OCC(=O)NC1CCCCC1	n	n	n	n	n	n	x	x	x
CCOc1cccc(Cc2c[nH]c(=O)[nH]c2=O)c1	x	x	x	x	n	x	x	x	x
N#C/C(=C\c1cccc(Br)c1)C(=O)N1CCCCC1	x	n	n	n	n	59.7	57.5	68.0	50.0
COc1ccc(NC(=O)c2nc[nH]c2C(=O)N(C)CCO)cc1	x	x	x	x	n	x	x	x	x
O=C(O)CCCN1C(=O)C2C3CCC(C3)C2C1=O (stereo unspecified)	x	x	x	x	n	x	x	x	x
Cn1nc(NC(=O)C(F)(F)F)c2ncc(-c3ccccc3)nc21	x	x	x	x	n	x	x	x	x
CS(=O)(=O)Nc1ccc2c(c1)[C@@H]1C[C@@H](CC(=O)NCc3cccnc3)O[C@H](CO)[C@@H]1O2	x	x	x	x	n	x	x	x	x
CC1CCCN(CCOc2cccc(Oc3ccccc3)c2)C1 (stereo unspecified)	x	n	n	n	n	50.3	55.8	n	n
COc1ccc(/C=C/C(=O)c2ccc(Cl)s2)cc1O	n	n	n	n	n	54.0	70.2	n	n
N#C/C(C(N)=O)=c1/ccc2c(c1)N1C3=C(CCCC3)CC3CCCCC31N=2 (stereo unspecified)	n	n	n	n	x	57.4	n	x	x
C[C@@H]1CN([C@@H](C)CO)C(=O)c2cc(Br)cnc2O[C@@H]1CN(C)S(=O)(=O)c1ccc(F)cc1	x	x	x	x	n	x	x	x	x
O=C(Nc1cccc(F)c1)c1ccccc1	n	n	n	n	n	60	84	68	68
CCCn1c(CC)nc([N+](=O)[O-])c1Sc1ncn[nH]1	x	x	x	x	n	x	x	x	x
CCC(C)c1ccccc1NC(=O)c1cc2cccc([N+](=O)[O-])c2[nH]1 (stereo unspecified)	n	n	x	n	n	52	n	x	x
SMILES	PERK inh	Rce1 inhib	NALP1 inh	Yeast superoxide	V-ATPase pH	NALP3 yeast inh	NALP3 confirm	Casp1 ASC ctr	NALP3 retest
O=c1cc(CSc2ccc(Cl)cc2)nc(-c2ccccn2)[nH]1	x	n	n	n	n	64.1	83.6	97.3	91.5
COC(=O)Cn1nc(-c2ccccc2)c2ccccc21	n	n	103	n	n	97	99	99	98
C[C@@H]1CN([C@@H](C)CO)C(=O)CCCn2nncc2CO[C@@H]1CN(C)C(=O)Nc1ccc(N2CCN(C)CC2)cc1	x	x	x	x	n	x	x	x	x
CC1CCCC(C)N1C(=O)CN1C(=O)NC2(CCCCCC2)C1=O (stereo unspecified)	x	x	x	x	n	x	x	x	x
CCCCc1c(O)nc(SCC(=O)O)[nH]c1=O	n	n	n	n	n	n	x	x	x
COc1cccc(NC(=O)c2cccs2)c1	n	n	n	n	n	68	81	71	57
Cc1ccc(NC(=O)CCSCCC(=O)Nc2ccc(C)c(C)c2)cc1C	n	n	n	n	n	n	x	x	x
C[C@@H]1CN([C@H](C)CO)C(=O)CCCn2nncc2CO[C@H]1CN(C)S(C)(=O)=O	x	x	x	x	n	x	x	x	x
CC1(c2nnc(-c3ccccc3)o2)CC(c2ccc(Cl)cc2)=NO1 (stereo unspecified)	x	n	n	n	n	52	56	n	n
C[C@H]1CN([C@@H](C)CO)C(=O)CCCn2nncc2CO[C@H]1CN(C)C(=O)C1CC1	x	x	x	x	n	x	x	x	x
O=C(Nc1ccc(Nc2ccccc2)cc1)c1ccccc1F	x	n	n	n	n	52	68	58	64
CCN(CC)CCNCc1cc(Cl)c(OCC(=O)Nc2ccccc2)c(OC)c1	n	n	n	n	n	n	x	x	x
Cn1c(=O)c(C(=O)NNC(=O)c2ccccc2Cl)c(O)c2ccccc21	x	n	n	n	x	66	80	54	61
O=C1NC(=Nc2ccccc2)S/C1=C\c1cccs1	n	n	x	n	n	56.1	n	x	x
CC(=O)N(/N=C1\Sc2ccccc2C1=O)c1ccccc1C	n	n	n	n	n	54	48	n	n
COc1ccccc1OC(C)C(=O)N1CCC(Cc2ccccc2)CC1 (stereo unspecified)	x	x	n	n	n	n	x	x	x
Cc1ccc(S(=O)(=O)N2CCN(C(=O)N3CCCCC3)CC2)c(C)c1	x	x	x	x	n	x	x	x	x
CC1(C)CC(=O)c2cnc(N3CCc4ccccc4C3)nc2C1	n	n	n	n	n	62	n	n	n
CC(=NCc1ccccc1)c1ccc(O)cc1O	x	x	x	x	n	x	x	x	x
O=C(O)CSc1nnnn1C1CCCCC1	n	n	n	n	n	n	x	x	x
CC12CCC(=O)N1C(C(=O)Nc1ccc(F)c(Cl)c1)CS2 (stereo unspecified)	x	n	x	n	n	n	x	x	x
CC(C)Oc1cccc(C(=O)Nc2ccc(N3CCN(C)CC3)cc2)c1	x	n	n	n	n	n	x	x	x
CCOC(=O)c1nc(C)nc(Sc2n[nH]c(-c3cc(Cl)cc(Cl)c3)n2)c1C	n	n	x	n	n	51	n	x	x
Oc1ccc(N=Nc2nc(-c3ccccc3)c(-c3ccccc3)[nH]2)cc1	n	n	n	n	n	51	62	75	n
Cc1ccc(C(=O)ONc2ccc(N=O)cc2)cc1	n	n	n	n	n	n	x	x	x
COc1ccc(S(=O)(=O)N2CCN(C(=O)COc3ccccc3)CC2)cc1	n	n	n	n	n	n	x	x	x

Source: PubChem
